In PubChem BioAssay (NCI):
This is part of a sample that, as a whole, favours compounds with a hit. Of some 79,000 tested, about 15% had one in any assay. No stated cut-off is given here; in the data, active means growth inhibition above about 70%; inactive means the rest.

Columns and labels:
[1] = NCI Yeast Anticancer Drug Screen. Data for the rad50 strain (AID 155);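 further: 0% = growth of vehicle-only cultures of the same strain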; details: S. cerevisiae rad50 strain growth inhibition; at 50.0 µM; hits give high values
Summary of the method: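 Cells are treated with compound, grown, and their growth is then scored against vehicle-only cultures of the same repair-deficient yeast strain.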

[2] = NCI Yeast Anticancer Drug Screen. Data for the mec2-1 strain (AID 157); details: S. cerevisiae mec2-1 strain, at 50.0 µM, hits give high values
Summary of the method: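 Strain: mec2-1 (DNA repair/cell cycle alteration). Compound exposure, then growth measured; inhibition expressed relative to vehicle.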

[3] = NCI Yeast Anticancer Drug Screen. Data for the sgs1 mgt1 strain (AID 161);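 further: 0% = growth of cultures given vehicle only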; details: S. cerevisiae sgs1 mgt1 strain, at 50.0 µM, hits give high values
Summary of the method: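 Test agents were incubated with a DNA-repair-mutant yeast strain. Growth was then read and compared against vehicle-treated controls.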

[4] = NCI Yeast Anticancer Drug Screen. Data for the cln2 rad14 strain (AID 165);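 further: 0% = growth equal to vehicle treated cultures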; details: S. cerevisiae cln2 rad14 strain, at 50.0 µM, hits give high values
Summary of the method: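 Compounds are applied to the cln2 rad14 yeast strain, and growth is then compared with that of vehicle-treated cultures to give inhibition.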

[5] = NCI Yeast Anticancer Drug Screen. Data for the bub3 strain (AID 167); details: S. cerevisiae bub3 mutant strain, at 50.0 µM, hits give high values
Summary of the method: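 Part of a panel of yeast mutants defective in DNA damage repair or cell cycle regulation. Each strain is grown with compound, and inhibition is calculated relative to solvent-treated cultures.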

[6] = NCI Yeast Anticancer Drug Screen. Data for the mlh1 rad18 strain (AID 175); details: S. cerevisiae mlh1 rad18 strain growth inhibition; at 50.0 µM; hits give high values
Summary of the method: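 Read-out is yeast growth inhibition, calculated against vehicle-only controls. The compound was applied to a strain engineered with DNA damage repair alterations.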

Measured: growth inhibition

CC1(C)c2ccccc2C(=O)c2ccccc21
inactive: [1] 8.1% | [2] 6.65% | [3] 2.6% | [4] -4.6% | [5] -2.75% | [6] 5.45%

COc1ccc(-c2cc(=O)c3c(O)cc(O)cc3o2)cc1Oc1ccc(-c2cc(=O)c3c(O)cc(O)cc3o2)cc1
inactive: [1] 15.6% | [2] -12.2% | [3] -12.3% | [4] 2.35% | [5] -3.7% | [6] 5.1%

O=[N+]([O-])CC1(O)CCCCC1
inactive: [1] 25.6% | [2] 9.05% | [3] 11.2% | [4] 7.95% | [5] -0.65% | [6] 0.9%

CC(Nc1ccc([N+](=O)[O-])cc1)S(=O)(=O)O (stereo unspecified)
inactive: [1] 7.4% | [2] -0.2% | [3] 13.4% | [4] 16.6% | [5] 12.4% | [6] 18.4%

O=S1c2ccccc2N=C(c2ccc3ccccc3c2)CC1C1=CC=CCC1 (stereo unspecified)
inactive: [1] -27.4% | [2] -33.1% | [3] -3.1% | [4] -2.65% | [5] 3.85% | [6] -11.8%

C=C(C)[C@H]1C[C@@H](O)[C@H]2O[C@@]2(C)C1
inactive: [1] -8.05% | [2] -8.35% | [3] -25.9% | [4] -13.8% | [5] 0.8% | [6] -2.85%

CC12CCC(CC1=O)C2(C)CCC(N)=O (stereo unspecified)
inactive: [1] -1.55% | [2] -12% | [3] 18.2% | [4] -11.7% | [5] -17.9% | [6] -8.8%

CCN1C(=O)CC(SCCSC2CC(=O)N(CC)C2=O)C1=O (stereo unspecified)
inactive: [1] 16.7% | [2] -7.7% | [3] 6.25% | [4] -6.55% | [5] 13.7% | [6] -2.45%

Clc1cc2nnn(C3CCCCO3)c2cc1Cl (stereo unspecified)
inactive: [1] 9.75% | [2] -3.05% | [3] -23.4% | [4] -12.3% | [5] -0.9% | [6] 14.4%

CCCCNC(=O)c1c(Cl)c(Cl)c(Cl)c(Cl)c1C(=O)O
inactive: [1] 37.3% | [2] 17.1% | [3] 4.85% | [4] 17.5% | [5] 16.5% | [6] 28.2%

CCO[Si](CCCN)(OCC)OCC
inactive: [1] -37.5% | [2] -58.2% | [3] -36.2% | [4] 0.95% | [5] -22.1% | [6] -33.8%

CC1CCCC(C)(c2ccccc2)/C1=N\Nc1ccc([N+](=O)[O-])cc1[N+](=O)[O-] (stereo unspecified)
inactive: [1] 36.2% | [2] 13.9% | [3] 9.65% | [4] 18% | [5] 2.1% | [6] 29.9%

CC(=O)CC(=NCC(O)CN=C(CC(C)=O)c1ccccc1)c1ccccc1.[Cu] (stereo unspecified)
inactive: [1] 10.4% | [2] 8.55% | [3] 5.9% | [4] -18.7% | [5] -11.3% | [6] 25.4%

CSc1nc(-c2ccc(Cl)cc2)c(C#N)c(=O)n1C1OC(COC(C)=O)C(OC(C)=O)C(OC(C)=O)C1OC(C)=O (stereo unspecified)
inactive: [1] -0.55% | [2] -5.75% | [3] 16.6% | [4] 21.2% | [5] -36% | [6] 23.2%

Cc1ccc2[nH]c3c(ncc4[nH]c5ccccc5c43)c2c1
inactive: [1] 59.3% | [2] 44.1% | [3] 62.8% | [4] 52.1% | [5] 62.9% | [6] 62%

N#Cc1[nH]cnc1O
inactive: [1] -9.6% | [2] -10.4% | [3] -11.4% | [4] 7.7% | [5] 17.4% | [6] -5.85%

Cc1nc(-c2nc(C)c(C(=O)NN(C)C)s2)sc1C(=O)NN(C)C
inactive: [1] 28.4% | [2] -7.8% | [3] 23.2% | [4] 23.7% | [5] 3.1% | [6] 22%

CCC1COS(=O)(=O)CS(=O)(=O)O1 (stereo unspecified)
inactive: [1] -27.6% | [2] -16.2% | [3] -3.35% | [4] -40.9% | [5] 11.8% | [6] 3.1%

COC(=O)CCCc1ccccc1N
inactive: [1] -5.65% | [2] -8.8% | [3] -18.9% | [4] -35.8% | [5] 3.1% | [6] -15.9%

O=C1CSC(c2cccc(C(F)(F)F)c2)N1c1nncs1 (stereo unspecified)
inactive: [1] 10.5% | [2] 2.15% | [3] 19.6% | [4] 7.95% | [5] 16.6% | [6] 15.1%

COc1ccc2c(c1)CCCN1CCc3cc(OC)c(OC)cc3C21 (stereo unspecified)
inactive: [1] 21.1% | [2] 60.8% | [3] -21.3% | [4] -8.85% | [5] 4.5% | [6] -17.7%
